# Measured values: PMC7862700, “An all-to-all approach to the identification of sequence-specific readers for epigenetic DNA modifications on cytosine”
# Key:
# Test in all cases: DAPPL (digital affinity profiling via proximity ligation, sequencing); 10 mM Tris-HCl pH 7.5, 50 mM NaCl, 1 mM DTT, 4% glycerol, room temperature, 30 min; GST-TFs on glutathione beads, 16-mer random dsDNA library, 0.1% formaldehyde crosslink after washing; high values mean tight binding
# Settings in all cases: protein: recombinant; tags: N-terminal GST; dsDNA, one strand shown
# ELK1 = target: T1, ELK1 (Homo sapiens, UniProt P19419 1-428)
# T1 sequence: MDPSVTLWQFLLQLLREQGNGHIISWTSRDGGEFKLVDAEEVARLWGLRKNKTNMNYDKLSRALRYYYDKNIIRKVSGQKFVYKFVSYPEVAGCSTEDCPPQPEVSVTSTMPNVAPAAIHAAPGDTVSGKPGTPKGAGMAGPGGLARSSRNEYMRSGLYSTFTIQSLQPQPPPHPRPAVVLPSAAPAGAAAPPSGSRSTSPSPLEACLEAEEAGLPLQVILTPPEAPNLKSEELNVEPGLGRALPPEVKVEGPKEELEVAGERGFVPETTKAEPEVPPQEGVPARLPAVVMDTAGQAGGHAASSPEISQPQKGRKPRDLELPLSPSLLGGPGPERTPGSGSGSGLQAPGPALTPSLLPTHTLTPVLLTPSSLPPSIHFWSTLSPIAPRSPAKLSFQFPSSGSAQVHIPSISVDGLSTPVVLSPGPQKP
# Summary of the method: (§1)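 A tag-only sample was pooled with DNA-barcoded human transcription factors that had been expressed in yeast as GST fusions and captured on glutathione beads. The pools were incubated for 30 min at room temperature with 200 nmole of a random double-stranded 16-mer DNA library in Tris/NaCl/DTT/glycerol buffer, then washed, crosslinked with 0.1% formaldehyde, proximity-ligated (BsaI/T4 ligase, 1 h, 37 °C), PCR-amplified and sequenced on an Illumina NextSeq500. Binding signal is each hexamer's read frequency for a factor divided by its frequency for the tag-only sample.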
# GABPA = target: T2, GABPA (Homo sapiens, UniProt Q06546 1-454)
# T2 sequence: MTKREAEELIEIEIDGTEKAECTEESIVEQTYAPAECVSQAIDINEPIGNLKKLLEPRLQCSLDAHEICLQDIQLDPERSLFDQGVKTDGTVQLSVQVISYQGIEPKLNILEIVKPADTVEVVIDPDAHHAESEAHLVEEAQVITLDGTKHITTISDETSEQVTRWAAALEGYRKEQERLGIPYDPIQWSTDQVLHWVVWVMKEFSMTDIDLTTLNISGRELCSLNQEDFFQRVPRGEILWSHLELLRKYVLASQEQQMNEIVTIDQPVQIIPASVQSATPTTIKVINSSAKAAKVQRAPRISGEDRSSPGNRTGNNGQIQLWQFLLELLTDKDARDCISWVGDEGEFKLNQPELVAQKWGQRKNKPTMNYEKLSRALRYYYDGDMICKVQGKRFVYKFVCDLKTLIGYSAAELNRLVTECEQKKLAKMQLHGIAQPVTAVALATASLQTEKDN
# Summary of the method: as §1
# SPIB = SPIB (Homo sapiens, UniProt Q01892 1-262)
# Summary of the method: as §1
# ETV5 = ETV5 (Homo sapiens, UniProt P41161 1-510)
# Summary of the method: as §1
# ELK4 = target: T3, ELK4 (Homo sapiens, UniProt P28324-2 1-405)
# T3 sequence: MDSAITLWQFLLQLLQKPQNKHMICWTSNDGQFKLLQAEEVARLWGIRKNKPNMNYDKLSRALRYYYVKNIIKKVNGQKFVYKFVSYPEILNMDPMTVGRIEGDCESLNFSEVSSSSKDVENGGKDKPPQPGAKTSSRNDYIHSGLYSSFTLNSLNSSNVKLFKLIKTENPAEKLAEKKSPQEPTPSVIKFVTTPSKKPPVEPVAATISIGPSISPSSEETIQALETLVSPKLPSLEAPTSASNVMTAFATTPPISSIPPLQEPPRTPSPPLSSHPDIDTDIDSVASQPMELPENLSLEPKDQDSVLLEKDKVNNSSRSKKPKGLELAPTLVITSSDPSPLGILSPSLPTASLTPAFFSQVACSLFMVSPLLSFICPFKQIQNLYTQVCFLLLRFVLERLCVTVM
# Summary of the method: as §1
# ETV2 = target: T4, ETV2 (Homo sapiens, UniProt O00321 1-342)
# T4 sequence: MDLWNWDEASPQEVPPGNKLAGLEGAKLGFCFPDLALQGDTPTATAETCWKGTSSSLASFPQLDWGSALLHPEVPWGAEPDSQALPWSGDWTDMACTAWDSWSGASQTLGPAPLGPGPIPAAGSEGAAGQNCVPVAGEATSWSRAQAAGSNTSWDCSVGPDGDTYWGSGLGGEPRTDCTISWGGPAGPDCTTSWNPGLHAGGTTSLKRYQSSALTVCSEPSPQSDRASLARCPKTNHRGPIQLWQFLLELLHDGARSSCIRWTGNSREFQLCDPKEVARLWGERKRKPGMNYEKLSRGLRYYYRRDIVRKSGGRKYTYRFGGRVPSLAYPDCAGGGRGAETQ
# Summary of the method: as §1
# ELF3 = target: T5, ELF3 (Homo sapiens, UniProt P78545 1-371)
# T5 sequence: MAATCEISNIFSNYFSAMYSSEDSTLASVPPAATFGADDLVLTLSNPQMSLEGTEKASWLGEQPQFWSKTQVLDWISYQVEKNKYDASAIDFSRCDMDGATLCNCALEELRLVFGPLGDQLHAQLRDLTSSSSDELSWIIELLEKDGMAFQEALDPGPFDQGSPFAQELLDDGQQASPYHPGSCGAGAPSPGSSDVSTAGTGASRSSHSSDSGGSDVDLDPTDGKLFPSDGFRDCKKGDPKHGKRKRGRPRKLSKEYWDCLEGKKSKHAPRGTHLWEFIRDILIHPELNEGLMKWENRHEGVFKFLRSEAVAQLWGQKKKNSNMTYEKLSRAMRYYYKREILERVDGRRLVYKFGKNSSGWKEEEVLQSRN
# Summary of the method: as §1
# ETV1 = ETV1 (Homo sapiens, UniProt P50549 1-477)
# Summary of the method: as §1
# ETV3L = target: T6, ETV3L (Homo sapiens, UniProt Q6ZN32 1-361)
# T6 sequence: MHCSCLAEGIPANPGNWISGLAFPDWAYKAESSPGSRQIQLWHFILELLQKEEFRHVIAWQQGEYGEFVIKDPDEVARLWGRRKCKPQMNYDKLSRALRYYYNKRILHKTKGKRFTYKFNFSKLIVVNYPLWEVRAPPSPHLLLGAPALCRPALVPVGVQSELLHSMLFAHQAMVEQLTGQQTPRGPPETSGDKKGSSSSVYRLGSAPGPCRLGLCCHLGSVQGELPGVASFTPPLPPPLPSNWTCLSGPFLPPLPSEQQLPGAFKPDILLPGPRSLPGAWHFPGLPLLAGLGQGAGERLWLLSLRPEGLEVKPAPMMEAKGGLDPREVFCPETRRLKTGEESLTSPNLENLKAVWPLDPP
# Summary of the method: as §1
# ETS2 = target: T7, ETS2 (Homo sapiens, UniProt P15036 1-469)
# T7 sequence: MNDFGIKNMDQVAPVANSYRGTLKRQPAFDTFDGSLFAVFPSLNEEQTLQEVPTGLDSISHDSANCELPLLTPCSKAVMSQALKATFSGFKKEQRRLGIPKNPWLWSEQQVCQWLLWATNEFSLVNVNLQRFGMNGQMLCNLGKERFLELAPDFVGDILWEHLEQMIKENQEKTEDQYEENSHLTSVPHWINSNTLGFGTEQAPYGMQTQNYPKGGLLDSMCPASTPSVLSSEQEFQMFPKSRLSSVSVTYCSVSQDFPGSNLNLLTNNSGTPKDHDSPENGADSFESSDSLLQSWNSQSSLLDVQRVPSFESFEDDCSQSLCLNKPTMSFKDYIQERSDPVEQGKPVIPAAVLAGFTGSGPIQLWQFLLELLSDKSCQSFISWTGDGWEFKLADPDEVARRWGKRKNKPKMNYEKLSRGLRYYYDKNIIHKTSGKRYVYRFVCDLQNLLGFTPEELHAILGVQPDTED
# Summary of the method: as §1
# SPDEF = target: T8, SPDEF (Homo sapiens, UniProt O95238 1-335)
# T8 sequence: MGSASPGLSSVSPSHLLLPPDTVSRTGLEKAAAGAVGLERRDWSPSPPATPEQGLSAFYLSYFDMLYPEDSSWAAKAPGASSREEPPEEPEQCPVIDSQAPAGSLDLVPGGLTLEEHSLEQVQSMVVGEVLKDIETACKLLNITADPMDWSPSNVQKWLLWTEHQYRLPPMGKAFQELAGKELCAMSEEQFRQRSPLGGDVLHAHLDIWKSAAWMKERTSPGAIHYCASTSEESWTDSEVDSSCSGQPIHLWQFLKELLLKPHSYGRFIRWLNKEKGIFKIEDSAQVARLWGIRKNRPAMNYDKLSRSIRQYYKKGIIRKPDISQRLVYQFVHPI
# Summary of the method: as §1
# ETV7 = target: T9, ETV7 (Homo sapiens, UniProt Q9Y603 1-341)
# T9 sequence: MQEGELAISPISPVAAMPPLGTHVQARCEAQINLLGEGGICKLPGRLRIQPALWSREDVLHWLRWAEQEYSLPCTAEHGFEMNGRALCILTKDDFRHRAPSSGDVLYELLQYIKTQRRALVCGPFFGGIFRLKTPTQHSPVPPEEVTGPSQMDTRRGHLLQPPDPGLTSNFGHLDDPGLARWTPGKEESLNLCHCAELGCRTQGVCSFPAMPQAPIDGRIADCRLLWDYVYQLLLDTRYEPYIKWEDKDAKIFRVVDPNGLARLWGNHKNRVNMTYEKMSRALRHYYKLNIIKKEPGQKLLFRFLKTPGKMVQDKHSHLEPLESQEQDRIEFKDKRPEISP
# Summary of the method: as §1
# ETV3 = target: T10, ETV3 (Homo sapiens, UniProt P41162-2 1-143)
# T10 sequence: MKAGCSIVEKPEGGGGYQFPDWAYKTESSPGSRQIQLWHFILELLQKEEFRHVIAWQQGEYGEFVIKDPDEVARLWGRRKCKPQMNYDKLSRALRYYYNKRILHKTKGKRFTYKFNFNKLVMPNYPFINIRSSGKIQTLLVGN
# Summary of the method: as §1
# ETV6 = ETV6 (Homo sapiens, UniProt P41212 1-452)
# Summary of the method: as §1
# Sequence of ETV5 (P41161 whole entry): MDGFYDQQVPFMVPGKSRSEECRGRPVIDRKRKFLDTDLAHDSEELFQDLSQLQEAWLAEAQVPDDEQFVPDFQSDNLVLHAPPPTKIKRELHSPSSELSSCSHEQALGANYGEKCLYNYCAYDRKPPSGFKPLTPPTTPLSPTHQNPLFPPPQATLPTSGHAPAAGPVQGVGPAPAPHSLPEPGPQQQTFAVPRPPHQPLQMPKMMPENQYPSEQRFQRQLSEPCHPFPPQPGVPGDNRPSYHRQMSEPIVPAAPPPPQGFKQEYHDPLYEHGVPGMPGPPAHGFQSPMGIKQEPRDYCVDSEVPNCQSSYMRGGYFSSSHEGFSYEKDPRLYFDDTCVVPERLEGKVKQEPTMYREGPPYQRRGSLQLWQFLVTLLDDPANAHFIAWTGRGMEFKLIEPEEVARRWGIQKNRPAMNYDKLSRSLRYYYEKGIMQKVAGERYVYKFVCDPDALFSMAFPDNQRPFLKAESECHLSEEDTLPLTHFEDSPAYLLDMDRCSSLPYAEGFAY
# Sequence of ETV1 (P50549 whole entry): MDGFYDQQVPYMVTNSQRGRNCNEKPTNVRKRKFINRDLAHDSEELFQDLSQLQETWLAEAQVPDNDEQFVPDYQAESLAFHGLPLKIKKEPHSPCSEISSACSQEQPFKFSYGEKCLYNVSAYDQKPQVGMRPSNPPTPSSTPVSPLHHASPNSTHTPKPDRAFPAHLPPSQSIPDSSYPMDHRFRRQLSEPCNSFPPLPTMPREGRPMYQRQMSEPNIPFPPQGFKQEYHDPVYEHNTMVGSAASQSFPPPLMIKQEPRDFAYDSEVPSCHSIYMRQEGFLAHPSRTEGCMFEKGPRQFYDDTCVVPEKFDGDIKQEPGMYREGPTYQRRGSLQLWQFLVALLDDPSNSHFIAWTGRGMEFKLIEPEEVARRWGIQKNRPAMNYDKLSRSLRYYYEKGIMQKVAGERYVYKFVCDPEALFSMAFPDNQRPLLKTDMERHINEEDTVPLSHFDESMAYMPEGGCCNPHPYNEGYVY
# Sequence of SPIB (Q01892 whole entry): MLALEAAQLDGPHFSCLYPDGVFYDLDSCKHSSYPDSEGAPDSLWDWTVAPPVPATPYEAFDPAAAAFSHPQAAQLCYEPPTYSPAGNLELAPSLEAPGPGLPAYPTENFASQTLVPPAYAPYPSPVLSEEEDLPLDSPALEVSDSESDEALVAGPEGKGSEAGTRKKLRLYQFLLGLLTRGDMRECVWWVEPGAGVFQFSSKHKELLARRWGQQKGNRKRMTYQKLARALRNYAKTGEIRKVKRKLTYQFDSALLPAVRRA
# Sequence of ETV6 (P41212 whole entry): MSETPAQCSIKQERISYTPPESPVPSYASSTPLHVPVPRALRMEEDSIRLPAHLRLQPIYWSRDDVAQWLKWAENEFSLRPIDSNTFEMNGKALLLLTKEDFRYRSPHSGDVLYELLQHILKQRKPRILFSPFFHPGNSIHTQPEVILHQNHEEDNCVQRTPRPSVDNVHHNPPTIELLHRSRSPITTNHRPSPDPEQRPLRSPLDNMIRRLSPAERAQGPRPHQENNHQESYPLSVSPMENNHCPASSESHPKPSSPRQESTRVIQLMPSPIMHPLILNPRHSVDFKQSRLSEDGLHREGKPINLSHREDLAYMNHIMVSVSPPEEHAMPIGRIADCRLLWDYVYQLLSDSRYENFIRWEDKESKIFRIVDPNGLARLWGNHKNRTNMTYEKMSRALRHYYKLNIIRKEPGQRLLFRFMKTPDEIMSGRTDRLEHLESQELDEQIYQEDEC
sequence,measurement,setting,value
CGTTTG,binding signal,ELK1,"1.03 fold enrichment (6-mer frequency, TF over GST control)"
same,binding signal,GABPA,"1.03 fold enrichment (6-mer frequency, TF over GST control)"
same,binding signal,SPIB,"1.06 fold enrichment (6-mer frequency, TF over GST control)"
same,binding signal,ETV5,"1.01 fold enrichment (6-mer frequency, TF over GST control)"
same,binding signal,ELK4,"1.07 fold enrichment (6-mer frequency, TF over GST control)"
same,binding signal,ETV2,"1.16 fold enrichment (6-mer frequency, TF over GST control)"
same,binding signal,ELF3,"1.02 fold enrichment (6-mer frequency, TF over GST control)"
same,binding signal,ETV1,"1.06 fold enrichment (6-mer frequency, TF over GST control)"
same,binding signal,ETV3L,"1 fold enrichment (6-mer frequency, TF over GST control)"
same,binding signal,ETS2,"1.06 fold enrichment (6-mer frequency, TF over GST control)"
same,binding signal,SPDEF,"1.01 fold enrichment (6-mer frequency, TF over GST control)"
same,binding signal,ETV7,"1.21 fold enrichment (6-mer frequency, TF over GST control)"
same,binding signal,ETV3,"1.08 fold enrichment (6-mer frequency, TF over GST control)"
same,binding signal,ETV6,"1.01 fold enrichment (6-mer frequency, TF over GST control)"
